Screens (PubChem)
Hits are enriched below; roughly 7.9% of the tested compounds scored in any of these assays.
HCV inh – blocks hepatitis C virus | Huh7.5.1 HCVcc-Cre infection, luciferase reporter, 44 h | 3.4% of 340,000 active | Potency, µM (series often up to 41.8 µM), usual class: inhibitors | AID 651820; active = well fitted inhibition curve with a large enough effect; inconclusive = small, poorly fitted or top-dose-only effect, or another doubt; inactive = no such curve, though single readings can be large or run the other way
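A cell-based infection assay in which seeded cells (1,000 per well) receive test compound after 4 h, are inoculated with HCVcc-Cre at approximately 0.5 moi, and are incubated 44 h before luminescence detection.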
Marburg entry inh – inhibitors of Marburg virus binding or cell entry | Potency, µM (doses to about 37.8 µM), most hits filed as inhibitors | Marburg virus pseudotyped entry inhibition, cell reporter | 1.8% of 300,000 active | AID 540276; calls by dose curve; tested in HEK293 cells
FMDV inh – antivirals against foot and mouth disease virus; 1.2% of 410,000 active; Potency, µM (top dose mostly 57.9 µM), most hits filed as inhibitors; FMDV antiviral cell-based qHTS; calls by dose curve; tested in HEK293T cells; note: read-out not given here; nearly all actives have a fitted effect of over 45% in size
Lassa entry inh – blocks Lassa virus binding to or entry into cells; Lassa virus pseudotype entry inhibition, cell reporter; Potency, µM (series often up to 37.9 µM), usual class: inhibitors; 1.2% of 300,000 active; calls by dose curve; tested in HEK293 cells; note: nearly all actives have a fitted effect of over 50% in size
HCMV antiviral – inhibitors of human cytomegalovirus. HFF cells, HCMV-luciferase reporter, 72 h; stronger effect = lower value. activity change, negative = inhibition, % at 57.5 µM. 4.5% of 410,000 active. AID 1259415; in the data active = activity change below about -60%; inconclusive = no clear call, values can overlap the other calls; inactive = above about -39%
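Luciferase read-out from HCMV-luciferase-infected HFFs (MOI 1 PFU/cell) 72 h post infection at 37C; compounds added after 16 h cell attachment; activity normalized between buffer-only basal and Salinomycin (10uM) inhibitor controls.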
Each line names hits and unclear results; the compound was inactive in the other large screens.

O=C(NCc1cccs1)c1ccc2c(c1)N(Cc1cccc(F)c1)C(=O)c1ccccc1S2	none (no result: HCV inh, Marburg entry inh)
CNc1c(NS(=O)(=O)c2ccc(OC)cc2)c(=O)oc2ccccc12	none
O=C(c1ccc2c(Cl)c3c(nc2c1)CCCC3)N1CCC(N2CCCCC2)CC1	HCV inh inconclusive, Marburg entry inh 4.61µM, Lassa entry inh inconclusive, HCMV antiviral -60.3
O=C(NN(c1ccccc1)c1ccccc1)c1ccc([N+](=O)[O-])o1	HCV inh inconclusive, Marburg entry inh inconclusive, HCMV antiviral -93
COc1cccc(C(=O)Nc2cccc3ccccc23)c1OC	HCV inh inconclusive, Marburg entry inh 8.9µM, Lassa entry inh inconclusive
CCCCOc1ccc(CNC(=O)C2CCN(c3nnc(-n4cccc4CNc4ccc(C)cc4)s3)CC2)cc1	none (no result: HCV inh, Lassa entry inh)
OCCNCCCCSc1ccc(Cl)cc1	HCV inh 10µM (no result: Marburg entry inh, Lassa entry inh)
CCC(=O)NC(c1ccc(C)cc1)c1ccc2cccnc2c1O (stereo unspecified)	HCV inh inconclusive, Marburg entry inh 3.2µM, Lassa entry inh 11µM, HCMV antiviral -98
CC(C)C(NC(=O)c1ccccn1)c1nnc2n1CCN(Cc1ccc3ccccc3c1)CC2 (stereo unspecified)	none (no result: HCV inh, Marburg entry inh, Lassa entry inh, HCMV antiviral)
COc1ccc(C(=O)C2CCCN(Cc3cccn3-c3nccs3)C2)cc1F (stereo unspecified)	Marburg entry inh inconclusive, Lassa entry inh inconclusive, HCMV antiviral -64
NC(=O)[C@@H]1CCCN1C(=O)CCN1Cc2ccccc2OC(c2ccccc2F)C1 (stereo partly specified)	none (no result: HCV inh, Marburg entry inh, Lassa entry inh, HCMV antiviral)
CC1N(C)c2cc(NC(=O)c3ccco3)ccc2C1(C)C (stereo unspecified)	Marburg entry inh inconclusive, Lassa entry inh inconclusive, HCMV antiviral -70
CCOc1ccc2nc(NC(=O)CS(=O)(=O)c3ccc(Cl)cc3)sc2c1	Lassa entry inh inconclusive, HCMV antiviral active (no result: HCV inh, Marburg entry inh)
CCOC(=O)N1CCC(NC(=S)Nc2ccc3nc(N4CCN(CC)CC4)cc(C)c3c2)CC1	none (no result: Marburg entry inh, Lassa entry inh)
CC(C)c1ccc(NC(=O)CSC2=Nc3ccccc3C3=NC(CCC(=O)NCc4ccco4)C(=O)N23)cc1 (stereo unspecified)	none (no result: HCV inh, Marburg entry inh)
COC(=O)[C@@]1(Cc2ccc(OC)cc2)[C@H]2c3cc(C(=O)N4CCCC4)n(Cc4ccc(S(C)(=O)=O)cc4)c3C[C@H]2CN1C(=O)c1ccccc1	HCMV antiviral -65.5 (no result: HCV inh, Marburg entry inh, Lassa entry inh)
Cc1cc(C)c2cccc(N)c2n1	none
O=C(Nc1ccccc1C(=O)Nc1nnc(C(F)(F)F)s1)c1ccccc1	Marburg entry inh 4µM, FMDV inh inconclusive, Lassa entry inh 10µM, HCMV antiviral -99
COc1ccc(Br)cc1CNC(=O)CCc1cn(Cc2ccc(C)cc2)c2ccccc12	none (no result: HCV inh, Marburg entry inh)
CC(C)COc1cccc(-c2cc(C(=O)N/N=C/c3ccncc3)c3ccccc3n2)c1	HCV inh inconclusive, Marburg entry inh 2.8µM, Lassa entry inh inconclusive, HCMV antiviral inconclusive
CC(/C=N/NC(=O)c1nnn(-c2nonc2N)c1CN(C)C)=C\c1ccco1	HCMV antiviral inconclusive
O=C(CSc1oc(-c2ccco2)nc1S(=O)(=O)c1ccc(Cl)cc1)c1ccc(Cl)cc1	none (no result: HCV inh)
O=C(N/N=C/c1ccc([N+](=O)[O-])s1)c1cccc(Br)c1	HCV inh inconclusive, Marburg entry inh inconclusive, FMDV inh inconclusive, HCMV antiviral -69.1
Cc1cc([N+](=O)[O-])ccc1NC(=O)c1ccco1	none
COc1ccc(-c2nn(C)c3sc(C(=O)Nc4cccc(F)c4)cc23)cc1OC	FMDV inh inconclusive, Lassa entry inh inconclusive, HCMV antiviral -85.0 (no result: HCV inh, Marburg entry inh)
CC(=O)Nc1ccc(Nc2nc3ccc(C)cc3n3nnnc23)cc1	Lassa entry inh inconclusive (no result: HCV inh, Marburg entry inh)
CCOc1ccc(-n2c(C)cc(/C=N\NC(=O)CC(=O)NC3CCCCC3)c2C)cc1	Marburg entry inh inconclusive, Lassa entry inh inconclusive, HCMV antiviral -81.1
Cc1cnc(-n2ncc(C(=O)NCCN3CCOCC3)c2C2CC2)nc1-c1cccs1	none (no result: HCV inh, Marburg entry inh, Lassa entry inh, HCMV antiviral)
CCCN(CCC)CCNC(=O)c1cc2c(-c3ccc(Cl)cc3)nn(C)c2s1	HCV inh 8.91µM, Marburg entry inh 3.98µM, FMDV inh inconclusive, HCMV antiviral inconclusive
Cc1ccc(OCC(O)CN2CCC(Cc3ccccc3)CC2)c(C)c1 (stereo unspecified)	HCV inh 11.2µM, HCMV antiviral -77.1 (no result: Marburg entry inh, Lassa entry inh)
Cc1ccc(-c2nsc(NC(=O)c3oc4cc(C)c(Cl)cc4c3C)n2)cc1	HCMV antiviral inconclusive (no result: HCV inh)
CCCCOc1ccc(/C=C/C(=O)OCC(=O)N2CC(=O)Nc3ccccc32)cc1OCC	HCV inh 7.94µM, FMDV inh 12.6µM
CCN(CC)CCNC(=O)c1ccc(N2CCCCC2)c(NS(=O)(=O)c2ccc(C)cc2)c1	HCV inh 11µM, Marburg entry inh inconclusive, HCMV antiviral inconclusive
COc1ccc(CC(=O)Nc2cc3oc4ccccc4c3cc2OC)cc1	HCV inh 4.47µM
COc1ccc(OC)c(NS(=O)(=O)c2ccc(NC(=O)c3ccc(NS(C)(=O)=O)cc3)cc2)c1	HCV inh inconclusive, Marburg entry inh inconclusive, HCMV antiviral -82.7
COc1cc2ccccc2c2c1CCCC2=O	HCV inh 12.6µM, Lassa entry inh inconclusive
Nc1cc(OC(=O)c2ccco2)nn1S(=O)(=O)c1ccc(F)cc1	none
O=C(N[C@H]1CC[C@@]23CCCN2C(=O)CCC[C@H]3[C@H]1Cc1ccccc1)c1ccc(C(F)(F)F)cc1	none (no result: HCV inh, Marburg entry inh, FMDV inh, Lassa entry inh)
COc1cc(C2c3cc4c(cc3OC(NNC(N)=O)C2C)OCO4)cc(OC)c1OC (stereo unspecified)	HCV inh inconclusive, Marburg entry inh inconclusive, Lassa entry inh inconclusive, HCMV antiviral -86
COC(=O)[C@@H]1[C@@H](C#N)C2(c3ccccc3-c3ccccc32)N(c2ccc(Cl)cc2)N1C#N	HCV inh inconclusive, Marburg entry inh inconclusive, FMDV inh 25µM, Lassa entry inh inconclusive
c1ccc2[nH]c(-c3cscn3)nc2c1	HCMV antiviral -89.5
CCOC(=O)c1ccc(N=Nc2c(C)[nH]n(-c3ccccc3)c2=O)cc1	none (no result: Marburg entry inh, Lassa entry inh)
Cc1ccc(OCC(=O)NNc2c3ccccc3nc3ccccc23)cc1	HCV inh 1µM, Marburg entry inh inconclusive, FMDV inh inconclusive, Lassa entry inh inconclusive, HCMV antiviral -95
CCOC(=O)c1sc2ccccc2c1S(=O)(=O)N1CCN(c2cccc(C)c2C)CC1	Lassa entry inh inconclusive (no result: HCV inh, Marburg entry inh)
